Consider ten compounds from PMC5540273 (PLoS ONE, 2017).

The subject of assay [1] is CDK4-cyclinD3. Conditions: concentration: 1 μM, replicates: in singlicate, n = 1.
In assay [2] the test system is CDK4. Conditions: concentration: 1 μM, replicates: in singlicate, n = 1.
For assay [3], the system named is CDK5. Conditions: concentration: 1 μM, replicates: in singlicate; n = 1.
Assay [4] has as its system CDK7. Conditions: concentration: 1 μM, replicates: in singlicate, n = 1.
Assay [5] concerns CDK8. Conditions: concentration: 1 μM, replicates: in singlicate, n = 1.
For assay [6], the system named is CDK9. Conditions: concentration: 1 μM, replicates: in singlicate; n = 1.
Assay [7] has as its system CDKL1. Conditions: concentration: 1 μM, replicates: in singlicate, n = 1.
The test system of assay [8] is CDKL2. Conditions: concentration: 1 μM, replicates: in singlicate, n = 1.
The test system of assay [9] is CDKL3. Conditions: concentration: 1 μM, replicates: in singlicate; n = 1.
The test system of assay [10] is CDKL5. Conditions: concentration: 1 μM, replicates: in singlicate; n = 1.
The subject of assay [11] is CHEK1. Conditions: concentration: 1 μM, replicates: in singlicate, n = 1.
Assay [12] relates to CHEK2. Conditions: concentration: 1 μM, replicates: in singlicate, n = 1.
For assay [13], the system named is CIT. Conditions: concentration: 1 μM, replicates: in singlicate, n = 1.
Assay [14] relates to CLK1. Conditions: concentration: 1 μM, replicates: in singlicate, n = 1.
The test system of assay [15] is CLK2. Conditions: concentration: 1 μM, replicates: in singlicate; n = 1.
The test system of assay [16] is CLK3. Conditions: concentration: 1 μM, replicates: in singlicate, n = 1.
In assay [17] the test system is CLK4. Conditions: concentration: 1 μM, replicates: in singlicate, n = 1.
Assay [18] concerns CSF1R-autoinhibited. Conditions: concentration: 1 μM, replicates: in singlicate, n = 1.
For assay [19], the system named is CSF1R. Conditions: concentration: 1 μM, replicates: in singlicate, n = 1.
Assay [20] deals with CSK. Conditions: concentration: 1 μM, replicates: in singlicate, n = 1.

Values joined by “and” are separate entries in the source; they are usually repeats but may differ in a detail not shown here. Equal entries are not always repeated. Where two headings read alike, the source gives them in different places.
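Also: KINOMEscan kinase panel screen.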

On to `CC(C)(CN)c1nc(-c2ccc(Cl)c(O)c2)c(-c2ccncc2)[nH]1.O=C(O)C(F)(F)F` [SB-477794], for which the “%Inh” value in assay [1] (1 µM) was 32% and 0%; in [2] (1 µM), 39% and 51%; in assay [3], 0%; in assay [4] (1 µM) it was 0% and 14%; in assay [5] (1 µM) it was 59% and 64%; in assay [6], 0%. Besides, the “%Inh” value in [7] (1 µM) was 3% and 10%; in assay [8] (1 µM), 14% and 0%; in assay [9], 0%; in assay [10] it was 0%; in assay [11] (1 µM), 20% and 10%; in assay [12] (1 µM), 41% and 59%. The “%Inh” value is 100% and 99.4% in assay [13] (1 µM); 14% and 3% in [14] (1 µM); 0% in [15]; 1% and 11% in assay [16] (1 µM); 6% and 11% in assay [17] (1 µM); 12% and 52% in [18] (1 µM). Further, the “%Inh” value in [19] (1 µM) was 50% and 43%; in assay [20] (1 µM), 44% and 28%.
With `O=C(Nc1n[nH]c2cc(-c3cccc(F)c3)ccc12)C1CC1` [SB-735464], the “%Inh” value came out at 7% in assay [1]; 44% in assay [2]; 3% in assay [3]; 0% in [4]; 0% in [5]; 0% in assay [6]. Further, the “%Inh” value in assay [7] was 6%; in assay [8] it was 57%; in [9], 28%; in assay [10], 4%; in [11], 0%; in [12], 0%. In addition, the “%Inh” value is 20% in assay [13]; 12% in assay [14]; 9% in [15]; 22% in assay [16]; 7% in assay [17]; 0% in assay [18]. Besides, the “%Inh” value in assay [19] and in assay [20] was 2% in each case.
Consider `O=c1cc(N2CCOCC2)nc2n(Cc3cccc(F)c3)ccn12` [GSK2297430], for which the “%Inh” value is listed as 0% in assay [1]; 19% in [2]; 0% in assay [3]; 0% in assay [4]; 26% in assay [5]; 0% in assay [6]. Also, the “%Inh” value in assay [7], in assay [8], in assay [9], in assay [10], in assay [11] and in [12] was 0% each time. Further, the “%Inh” value was 26% in [13]; 33% in assay [14]; 0% in assay [15]; 30% in assay [16]; 45% in assay [17]; 0% in assay [18]. Moreover, the “%Inh” value in assay [19] and in assay [20] was 0% throughout.
As for `c1ccc(-c2cc(-c3c[nH]nc3-c3ccccn3)ccn2)cc1` [GW576604], the “%Inh” value in assay [1] was determined as 0%; in assay [2], 49%; in assay [3] it was 0%; in [4], 0%; in [5], 13%; in assay [6], 0%. Also, the “%Inh” value in [7] worked out at 0%; in [8], 0%; in [9], 0%; in assay [10], 0%; in assay [11], 0%; in [12] it was 6%. The “%Inh” value in assay [13] was 27%; in assay [14] it was 5%; in assay [15], 12%; in assay [16], 0%; in assay [17], 11%; in assay [18], 26%. Also, the “%Inh” value in [19] and in [20] was 0% throughout.
On to `Cc1cccc(Cn2ccn3c(=O)cc(N4CCOCC4)nc23)c1` [GSK2297542], for which the “%Inh” value turned out to be 0% in assay [1]; 6% in [2]; 0% in assay [3]; 0% in assay [4]; 31% in [5]; 0% in [6]. Moreover, the “%Inh” value stood at 20% in assay [7]; 29% in [8]; 0% in [9]; 0% in assay [10]; 13% in [11]; 4% in assay [12]. Further, the “%Inh” value in [13] is listed as 23%; in assay [14] it was 50%; in [15], 20%; in [16], 58%; in assay [17] it was 45%; in assay [18] it was 8%. The “%Inh” value in [19] turned out to be 11%; in assay [20], 55%.
Take `O=C(c1ccc(-c2cc(-c3c[nH]nc3-c3ccccn3)ccn2)cc1)N1CCOCC1` [GW812171]: the “%Inh” value is given as 0% in assay [1]; 1% in [2]; 0% in [3]; 17% in assay [4]; 7% in assay [5]; 0% in assay [6]. In addition, the “%Inh” value in [7] was 25%; in assay [8] it was 8%; in [9] it was 0%; in [10], 0%; in assay [11], 0%; in assay [12] it was 0%. In addition, the “%Inh” value in assay [13] stood at 0%; in assay [14] it was 0%; in assay [15], 0%; in [16] it was 0%; in assay [17], 0%; in assay [18], 12%. Moreover, the “%Inh” value in [19] was 16%; in assay [20] it was 51%.
As to `CC(C)Oc1ccc2c(-c3ccnc(Nc4ccc(N5CCN(C)CC5)cc4)n3)cnn2n1` [GW696155], the “%Inh” value in assay [1] stood at 97.8%; in assay [2] it was 58%; in assay [3], 0%; in [4], 99.8%; in assay [5], 8%; in assay [6], 21%. The “%Inh” value in assay [7] worked out at 34%; in assay [8] it was 99.6%; in assay [9] it was 92%; in assay [10], 43%; in assay [11] it was 0%; in [12], 67%. Further, the “%Inh” value in assay [13] amounted to 98.7%; in assay [14], 97%; in assay [15] it was 96.8%; in [16] it was 1%; in assay [17] it was 93.7%; in assay [18], 58%. Besides, the results for the “%Inh” value in assay [19] and in assay [20] were 65% and 34%, respectively.
With `CN(C1=C(c2ccccc2)C(=O)NC1=O)c1ccccc1` [SB-334860], the “%Inh” value is 9% in assay [1]; 5% in assay [2]; 6% in assay [3]; 15% in assay [4]; 4% in [5]; 9% in assay [6]. Moreover, the “%Inh” value in assay [7] was 6%; in assay [8] it was 0%; in assay [9], 0%; in [10], 8%; in assay [11], 0%; in assay [12], 16%. In addition, the “%Inh” value in [13] was 37%; in assay [14] it was 24%; in assay [15], 12%; in assay [16], 0%; in assay [17], 6%; in assay [18] it was 0%. The “%Inh” value in assay [19] worked out at 18%; in assay [20], 6%.
`Cc1nnc(-c2ccc3occ(-c4ccc(C(C)O)cc4)c3c2)o1` (centres unmarked): the “%Inh” value in assay [1] is 0%; in assay [2], 0%; in assay [3] it was 1%; in assay [4] it was 17%; in [5], 0%; in assay [6], 8%. Besides, the “%Inh” value in assay [7] was 52%; in assay [8] it was 0%; in assay [9] it was 0%; in [10], 25%; in assay [11] it was 13%; in assay [12], 15%. Besides, the “%Inh” value in assay [13] is 11%; in assay [14] it was 31%; in [15], 2%; in assay [16], 6%; in assay [17], 33%; in assay [18], 6%. Besides, the “%Inh” value in [19] is on record as 1%; in [20] it was 3%.
As for `Cc1ccc(C(=O)NCC(N)=O)cc1-n1c(C)cc(OCc2ccc(F)cc2F)c(Br)c1=O`, the “%Inh” value in assay [1] is 0%; in [2], 0%; in assay [3], 0%; in [4], 0%; in [5] it was 8%; in [6] it was 0%. The “%Inh” value in assay [7] worked out at 44%; in assay [8], 3%; in assay [9], 9%; in [10], 0%; in assay [11], 17%; in [12], 9%. Moreover, the “%Inh” value is 8% in [13]; 0% in assay [14]; 0% in assay [15]; 3% in assay [16]; 12% in assay [17]; 0% in assay [18]. Further, the figures for the “%Inh” value in assay [19] and in [20] were 16% and 0%, respectively.
